Assay results reported in PubChem BioAssay.
Unmarked numbers belong to inactive results. A call without a number means that no potency is given here. For part of these data: Potency and affinity values are given separately. The source made the active and inactive calls. Unless noted, the rule behind the calls is not given here.

What was measured:
[1] = antimalarial activity against Dd2 strain (AID 2302;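 active = growth inhibition above 50% at the single 2 µM test dose, taken to imply half-maximal potency below 2 µM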); conditions: P. falciparum Dd2 in RBCs, LDH growth readout, 72 h; at 2 µM; active compounds read high
[2] = HepG2 cytotoxicity, primary screen, cytotoxicity control for P. falciparum antimalarial project, cell-based, ATP luminescence (AID 2303;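 active = inhibition above 50%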); conditions: HepG2 viability, 24-48 h, at 10 µM, active compounds read high
[3] = target: L-lactate dehydrogenase (Plasmodium falciparum (isolate CDC / Honduras)) (UniProt Q27743); assay: PfLDH activity inhibition – cell lysate, 3D7 strain, counter-screen for P. falciparum growth inhibition project (AID 2304); conditions: P. falciparum 3D7 crude extract, LDH APAD/NBT absorbance; at 2 µM; active compounds read high
Sequence of L-lactate dehydrogenase (Plasmodium falciparum (isolate CDC / Honduras)) (Q27743 whole entry, looked up): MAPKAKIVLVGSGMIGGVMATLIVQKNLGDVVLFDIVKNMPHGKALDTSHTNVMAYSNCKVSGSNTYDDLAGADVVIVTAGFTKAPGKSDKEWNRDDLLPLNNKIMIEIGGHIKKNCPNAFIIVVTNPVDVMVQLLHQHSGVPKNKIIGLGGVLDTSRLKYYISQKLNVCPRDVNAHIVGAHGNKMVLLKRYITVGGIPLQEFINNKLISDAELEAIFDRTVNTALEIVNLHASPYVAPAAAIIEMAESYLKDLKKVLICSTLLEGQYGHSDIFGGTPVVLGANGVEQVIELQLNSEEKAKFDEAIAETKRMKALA

[4] = inhibition of 3D7 malaria parasite growth – strain 3D7 (AID 2306); conditions: P. falciparum 3D7 erythrocytic growth, LDH absorbance, 72 h; at 2 µM; active compounds read high
[5] = target: Calcium-dependent protein kinase 1 (Plasmodium falciparum (isolate 3D7)) (UniProt P62344); assay: PfCDPK1 kinase inhibitors, biochemical, TCAMS library (AID 1159585; cut-off not given, nearly all actives have IC50 up to about 0.98 µM;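 note: inhibitors leave more ATP so luminescence rises with inhibition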); conditions: recombinant PfCDPK1, Kinase-Glo ATP depletion luminescence
Sequence of Calcium-dependent protein kinase 1 (Plasmodium falciparum (isolate 3D7)) (P62344 whole entry, looked up): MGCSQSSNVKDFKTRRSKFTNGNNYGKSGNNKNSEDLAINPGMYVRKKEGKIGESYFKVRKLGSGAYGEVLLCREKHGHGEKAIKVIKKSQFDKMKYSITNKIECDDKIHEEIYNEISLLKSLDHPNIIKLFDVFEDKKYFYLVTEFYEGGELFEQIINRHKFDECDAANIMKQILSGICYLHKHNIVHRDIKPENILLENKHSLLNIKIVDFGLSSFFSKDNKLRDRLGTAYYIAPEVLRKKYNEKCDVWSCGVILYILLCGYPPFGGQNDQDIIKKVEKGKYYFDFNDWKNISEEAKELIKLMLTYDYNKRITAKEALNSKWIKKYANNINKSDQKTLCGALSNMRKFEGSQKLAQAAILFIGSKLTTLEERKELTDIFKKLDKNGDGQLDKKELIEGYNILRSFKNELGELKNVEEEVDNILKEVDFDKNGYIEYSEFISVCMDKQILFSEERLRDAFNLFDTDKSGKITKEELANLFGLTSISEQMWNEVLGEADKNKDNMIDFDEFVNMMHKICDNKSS

[6] = target: Plasmodium falciparum protein kinase 6 (PK6, PF3D7_1337100) (UniProt Q8IDW1); assay: PfPK6 kinase inhibitors, biochemical, TCAMS library (AID 1159586); conditions: recombinant PfPK6, Kinase-Glo ATP depletion luminescence
Sequence of Plasmodium falciparum protein kinase 6 (PK6, PF3D7_1337100) (Q8IDW1 1-305): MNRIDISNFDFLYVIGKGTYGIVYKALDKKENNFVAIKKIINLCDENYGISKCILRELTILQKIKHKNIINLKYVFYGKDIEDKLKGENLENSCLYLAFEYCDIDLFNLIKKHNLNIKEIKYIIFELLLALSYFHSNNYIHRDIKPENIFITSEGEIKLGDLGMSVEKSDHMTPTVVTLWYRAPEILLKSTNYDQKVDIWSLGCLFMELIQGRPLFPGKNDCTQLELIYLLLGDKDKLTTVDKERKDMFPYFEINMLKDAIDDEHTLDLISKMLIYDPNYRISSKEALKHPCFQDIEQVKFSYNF

[7] = target: Protein kinase 7 (PK7), Plasmodium falciparum 3D7 (PF3D7_0213400) (UniProt Q7YTF7); assay: inhibition of Plasmodium PK7 catalytic activity – biochemical, TCAMS antimalarial set, Kinase-Glo luminescence (AID 1159587); conditions: recombinant PfPK7, Kinase-Glo ATP depletion luminescence
Sequence of Protein kinase 7 (PK7), Plasmodium falciparum 3D7 (PF3D7_0213400) (Q7YTF7 1-343): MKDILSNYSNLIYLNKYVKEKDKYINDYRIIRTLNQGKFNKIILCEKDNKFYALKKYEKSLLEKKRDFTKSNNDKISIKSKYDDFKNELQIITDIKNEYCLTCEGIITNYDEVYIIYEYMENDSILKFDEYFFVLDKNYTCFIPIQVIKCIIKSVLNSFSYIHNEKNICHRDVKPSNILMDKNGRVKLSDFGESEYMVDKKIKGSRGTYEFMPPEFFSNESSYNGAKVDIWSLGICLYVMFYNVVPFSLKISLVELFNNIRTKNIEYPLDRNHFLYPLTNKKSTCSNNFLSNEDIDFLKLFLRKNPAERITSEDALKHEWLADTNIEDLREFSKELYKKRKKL

[8] = target: Calcium-dependent protein kinase 4 (Plasmodium falciparum (isolate 3D7)) (UniProt Q8IBS5); assay: PfCDPK4 kinase inhibitors, biochemical, TCAMS library (AID 1159588; cut-off not given, nearly all actives have IC50 up to about 0.91 µM); conditions: recombinant PfCDPK4, Kinase-Glo ATP depletion luminescence
Sequence of Calcium-dependent protein kinase 4 (Plasmodium falciparum (isolate 3D7)) (Q8IBS5 whole entry, looked up): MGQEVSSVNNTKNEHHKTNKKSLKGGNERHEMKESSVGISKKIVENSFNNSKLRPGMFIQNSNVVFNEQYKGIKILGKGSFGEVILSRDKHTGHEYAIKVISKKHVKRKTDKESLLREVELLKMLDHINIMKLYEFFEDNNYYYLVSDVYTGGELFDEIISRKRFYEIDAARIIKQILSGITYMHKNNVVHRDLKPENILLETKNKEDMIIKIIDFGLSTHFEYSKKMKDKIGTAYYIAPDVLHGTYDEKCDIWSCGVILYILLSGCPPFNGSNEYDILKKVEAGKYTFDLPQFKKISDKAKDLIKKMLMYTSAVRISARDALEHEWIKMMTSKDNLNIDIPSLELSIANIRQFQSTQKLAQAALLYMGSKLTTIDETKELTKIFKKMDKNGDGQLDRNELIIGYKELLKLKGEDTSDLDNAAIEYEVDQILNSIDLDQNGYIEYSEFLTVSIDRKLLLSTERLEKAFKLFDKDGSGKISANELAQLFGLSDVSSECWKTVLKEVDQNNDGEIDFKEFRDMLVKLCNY

Structure (SMILES)	growth inhibition [1]	inhibition [2]	inhibition [3] [%]	growth inhibition [4]	outcome [5]	outcome [6]	outcome [7]	outcome [8]
CCCCNCc1ccc(OCc2cccc(COc3ccc(CNCCCC)cc3)c2)cc1	35%	98% (active)	5	100% (active)	inactive	inactive	inactive	inactive
Cc1cccc2[nH]c(-c3ccc(-c4ccc(CN5CCC(CCN6CCCCC6)CC5)cc4)cc3)nc12	100% (active)	99% (active)	6	100% (active)	inactive	inactive	inactive	inactive
COc1ccc(CNC2Cc3ccccc3C2)cc1-c1ccc(OC)c(S(=O)(=O)NCCN2CCCC2)c1	97% (active)	31%	-9	101% (active)	inactive	inactive	inactive	inactive
Nc1nccc2ccc(-c3ccc(NC(=O)Nc4cc(C(F)(F)F)ccc4F)cc3)cc12	100% (active)	99% (active)	-3	101% (active)	inactive	inactive	inactive	inactive
CCNc1cc(C(=O)N[C@@H](Cc2ccccc2)[C@H](O)CNC2(C(C)C)CCC2)cc(N2CCCCS2(=O)=O)c1	85% (active)	-3%	-2	99% (active)	inactive	inactive	inactive	inactive
Cc1cc(N2CCC(NS(=O)(=O)c3cccc4cccnc34)CC2)nc(Nc2cccc(C#N)c2)n1	87% (active)	12%	-3	98% (active)	inactive	inactive	inactive	inactive
OCCN1CCN(Cc2cccc(-c3ccc(-c4nc5ccc(C(F)(F)F)cc5[nH]4)cc3)c2)CC1	85% (active)	19%	-2	102% (active)	inactive	inactive	inactive	inactive
COc1ccccc1Nc1nc(NC2CCN(C)CC2)cc(-c2cccc(C(F)(F)F)c2)n1	71% (active)	100% (active)	-10	95% (active)	inactive	inactive	inactive	inactive
COc1ccc(CNCc2cccc(-c3ccc(-c4nc5ccc(C(F)(F)F)cc5[nH]4)cc3)c2)cc1	95% (active)	23%	0	102% (active)	inactive	inactive	inactive	inactive
COc1cc(C2NCC3(CCOCC3)c3cc4c(cc32)OCCO4)cc(OC)c1OC (configuration not stated)	2%	24%	-5	95% (active)	inactive	inactive	inactive	inactive
Cc1ccc(Nc2nc(C)cc(N3CCN(CCc4ccccc4)CC3)n2)cc1	6%	6%	-9	93% (active)	inactive	inactive	inactive	inactive
O=C(N[C@@H](CC1CCCCC1)C(=O)NCCN1CCCCC1)c1ccc(O)c(-c2cccc(C(F)(F)F)c2)c1	97% (active)	-5%	6	99% (active)	inactive	inactive	inactive	inactive
O=C(Nc1ccc(-c2ccccc2)cc1)Nc1cccc(Cn2nc(Cl)c(N3CCNCC3)cc2=O)c1	79% (active)	15%	-2	102% (active)	inactive	inactive	inactive	inactive
COc1ccc(CNCCCCCCNCc2ccc(OC)c3ccccc23)c2ccccc12	49%	100% (active)	-5	102% (active)	inactive	inactive	inactive	inactive
COc1ccc(N2CCN(CCCCNC(=O)c3ccc(/C=C/c4ccc(Cl)c(Cl)c4)cc3)CC2)c(OC)c1	51% (active)	51% (active)	-8	101% (active)	inactive	inactive	inactive	inactive
Cc1cc(NN=Cc2ccccc2F)c2cc(C(F)(F)F)ccc2n1	67% (active)	5%	2	102% (active)	inactive	inactive	inactive	inactive
O=C(Nc1cccc(C(F)(F)F)c1)c1cccc(S(=O)(=O)NC2CCCN(CC3CCCCC3)C2)c1 (configuration not stated)	15%	18%	1	97% (active)	inactive	inactive	inactive	inactive
O=C(NCCCCN1CCC(c2ccc3ccccc3c2)CC1)c1ccc(NC(=O)c2ccc(Cl)cc2)cc1	93% (active)	24%	-4	102% (active)	inactive	inactive	inactive	inactive
CCCc1ccc(NC(=O)c2cccc(CN3CCCN(Cc4cccc(C#N)c4)CC3)c2)cc1	0%	20%	-4	85% (active)	inactive	inactive	inactive	inactive
O=C(Nc1ccc(C(F)(F)F)cc1)c1ccc(S(=O)(=O)NCC2CCCN(CC3CCCCC3)C2)cc1 (configuration not stated)	-6%	44%	-7	93% (active)	inactive	inactive	inactive	inactive

Structure (SMILES)	growth inhibition [1]	inhibition [2]	inhibition [3] [%]	growth inhibition [4]	outcome [5]	outcome [6]	outcome [7]	outcome [8]
CN1CCC(C(=O)N(Cc2ccc(-c3ccc(CNCCc4ccccc4)cn3)cc2)C2Cc3ccccc3C2)CC1	97% (active)	65% (active)	-2	88% (active)	inactive	inactive	inactive	inactive
COc1c(C2CCN(CCCCNC(=O)c3ccc(-c4ccc(C(F)(F)F)cc4)c(C(=O)OC(C)C)c3)CC2)ccc2c1CCCC2	30%	24%	0	90% (active)	inactive	inactive	inactive	inactive
Cc1nc(-c2ccc(C(F)(F)F)cn2)sc1C(=O)N1CCc2cc3nccc(N4CCN5CCC[C@H]5C4)c3cc21	72% (active)	5%	0	100% (active)	inactive	inactive	inactive	inactive
COc1cc(Cc2cnc(N)nc2N)c2c(c1OC)OC(C)C=C2 (configuration not stated)	1%	-1%	6	87% (active)	inactive	inactive	inactive	inactive
CN1CCC(NCc2cccc(-c3ccc(S(=O)(=O)NCCN4CCCC4)c(F)c3)c2)CC1	-4%	14%	2	91% (active)	inactive	inactive	inactive	inactive
CC(Cc1ccc(Cl)cc1)Nc1nc(NC2CCCC2)nc(N2CCC(C#N)(c3ccccc3)CC2)n1 (configuration not stated)	95% (active)	15%	-6	99% (active)	inactive	inactive	inactive	inactive
O=C(NCCCN1CCC(NC(=O)c2ccc(-c3cccnc3)cc2)CC1)c1ccc(Cl)c(Cl)c1	23%	17%	-5	94% (active)	inactive	inactive	inactive	inactive
Cc1cc(N2CCN(C)CC2)nc2ccc(NC(=O)Cc3cccc(C(F)(F)F)c3)cc12	51% (active)	26%	3	99% (active)	inactive	inactive	inactive	inactive
Cc1nnsc1C(=O)Nc1cccc(-c2ccc(-c3nc4ccccc4[nH]3)cc2)c1	58% (active)	48%	0	100% (active)	inactive	inactive	inactive	inactive
COc1ccc(CNC2Cc3ccccc3C2)cc1-c1ccc(S(=O)(=O)NCc2cccnc2)s1	18%	49%	3	91% (active)	inactive	inactive	inactive	inactive
O=C(Cn1c(SCc2cccc(F)c2F)cc(=O)c2ccccc21)N(Cc1ccc(-c2ccc(C(F)(F)F)cc2)cc1)C1CCN(CCO)CC1	81% (active)	50% (active)	4	89% (active)	inactive	inactive	inactive	inactive
Nc1c2ccccc2nc2cc(C(F)(F)F)ccc12	49%	8%	1	101% (active)	inactive	inactive	inactive	inactive
CC(C)(C)Oc1ccc(NC(=O)c2ccccc2O)cc1	67% (active)	4%	-6	86% (active)	inactive	inactive	inactive	inactive
CCOC(=O)/C(=N\OC(C)(C)C(=O)NCc1ccc(O)c(O)c1)c1csc(NC(c2ccccc2)(c2ccccc2)c2ccccc2)n1	99% (active)	13%	-3	100% (active)	inactive	inactive	inactive	inactive
O=C(Nc1ccnc2ccccc12)NC1CCN(CCc2ccccc2)CC1	43%	7%	-3	100% (active)	inactive	inactive	inactive	inactive
COc1ccc(-c2cccc(NC(=O)c3ccc(Cl)cc3)c2)cc1CN(C)CCN(C)C	61% (active)	37%	4	99% (active)	inactive	inactive	inactive	inactive
Cc1cccc(CNc2nccc3[nH]c4ccccc4c23)c1	51% (active)	14%	0	92% (active)	inactive	inactive	inactive	inactive
O=C(CNC(=O)c1ccc(O)cc1)Nc1ccc(-c2cccc(-c3nc4ccc(C(F)(F)F)cc4[nH]3)c2)cc1	47%	26%	3	92% (active)	inactive	inactive	inactive	inactive
O=C(Nc1ccc(S(=O)(=O)N2CCCC2)cc1)c1cc(-c2cccnc2)nc2ccc(Cl)cc12	95% (active)	4%	-6	97% (active)	inactive	inactive	inactive	inactive
